# Measured values from PubChem BioAssay (NCATS).
# Inconclusive results are not listed. Entries that show only a call come without a potency. Calls of active or inactive are those of the source. Calls follow the shape of the dose curve; as a rule, active = well fitted curve in the direction sought with a large enough effect; inconclusive = small, poorly fitted or top-dose-only effect, or another doubt; inactive = no such curve, though single readings can be large; an effect the other way counts as inactive or inconclusive. Numbered stars: 1 amine (or outer) side, 2 acyl side, 3 side chain; on linkers, the order of the positions; unused ones are H or OH. Bridge positions count the residues as written; N and C are the ends. Square brackets hold non-standard residues; d marks the D form. Peptide text beside a SMILES is read from it. I, II: the chains in the order shown. Actinocin(9to1) = Cc1c2oc3c(C)ccc(C(=O)[*:1])c3nc-2c(C(=O)[*:2])c(N)c1=O; NMeV = CN[C@H](C(=O)O)C(C)C; Sar = CNCC(=O)O
# Columns and labels:
# [1] = target: Furin (Homo sapiens) (UniProt P09958); assay: Furin counterscreen qHTS for Zika virus inhibitors (AID 1347149); also: nearly all actives have a fitted effect of over 70% in size
# Sequence of Furin (Homo sapiens) (P09958 whole entry, looked up): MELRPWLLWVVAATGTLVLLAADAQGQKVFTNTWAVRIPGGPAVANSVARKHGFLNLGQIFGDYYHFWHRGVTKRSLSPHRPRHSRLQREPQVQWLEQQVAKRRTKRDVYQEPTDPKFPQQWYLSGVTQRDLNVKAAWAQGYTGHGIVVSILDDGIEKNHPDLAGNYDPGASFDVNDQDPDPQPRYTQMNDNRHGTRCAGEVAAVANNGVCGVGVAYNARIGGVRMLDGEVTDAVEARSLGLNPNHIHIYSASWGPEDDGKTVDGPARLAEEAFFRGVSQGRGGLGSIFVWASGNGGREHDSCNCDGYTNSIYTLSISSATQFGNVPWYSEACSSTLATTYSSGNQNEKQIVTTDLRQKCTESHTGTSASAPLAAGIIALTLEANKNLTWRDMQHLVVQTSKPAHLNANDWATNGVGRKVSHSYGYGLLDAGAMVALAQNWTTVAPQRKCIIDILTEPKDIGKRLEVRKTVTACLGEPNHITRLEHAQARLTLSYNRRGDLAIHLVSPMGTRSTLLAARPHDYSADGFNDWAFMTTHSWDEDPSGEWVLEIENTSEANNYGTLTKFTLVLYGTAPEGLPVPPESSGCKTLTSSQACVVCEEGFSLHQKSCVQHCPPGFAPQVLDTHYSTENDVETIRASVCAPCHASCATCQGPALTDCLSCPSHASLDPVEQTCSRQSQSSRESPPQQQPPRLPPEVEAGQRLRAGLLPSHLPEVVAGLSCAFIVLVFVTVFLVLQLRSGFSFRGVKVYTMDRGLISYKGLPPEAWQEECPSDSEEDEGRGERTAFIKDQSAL
# How it was run: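 Fluorogenic cleavage of BOC-RVRR-AMC (2 microM final, Km ~15 µM) was monitored (ex 340, em 450 nm) at 37C after 15 min RT preincubation of 5 nM furin with compounds in HEPES pH 7.0 buffer with CaCl2 and Triton X-100. Percent inhibition was fitted to a 4-parameter Hill curve.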
# [2] = ZIKV-mCherry secondary qHTS for Zika virus inhibitors (AID 1347158)
# How it was run: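 Vero cells (5,000/well) were given compound, then infected with ZIKV-mCherry at MOI 1 for 48–72 h at 37 °C. After PFA fixation and Hoechst staining, imaging gave percent mCherry-positive cells. The positivity threshold was RFU above 450, 3 SD over negative controls.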
# [3] = system: Zika virus NS2B-NS3 protease (linked construct); assay: Confirmatory screen NINDS AMC qHTS for Zika virus inhibitors (AID 1347152); also: nearly all actives have a fitted effect of over 70% in size
# How it was run: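 IC50s from 4-parameter Hill fits of percent inhibition, based on AMC fluorescence gain (340/450 nm) over 15 min with 10 microM Bz-Nle-KRR-AMC. Enzyme: 1 nM linked NS2B-NS3 in Tris-HCl pH 8.0; 15-min compound preincubation.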
# [4] = system: Zika virus NS2B-NS3 protease (unlinked complex); assay: Confirmatory screen GU AMC qHTS for Zika virus inhibitors (AID 1347153); also: nearly all actives have a fitted effect of over 70% in size
# How it was run: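 Unlinked enzyme 25 nM, Tris pH 8.0/0.01% Tween 20; cpd 15 min RT, dark; + AMC substrate 10 µM (Km 18.3 µM); 340/450 nm read at t0 and 15 min; % inhibition → 4-param fit.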
# [5] = system: Zika virus NS2B-NS3 protease; assay: Primary screen GU AMC qHTS for Zika virus inhibitors (AID 1347154); also: nearly all actives have a fitted effect of over 70% in size
# How it was run: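 Unlinked Zika NS2B hydrophilic domain/NS3 protease domain noncovalent complex (25 nM final) in 10 mM Tris-HCl pH 8.0, 0.01% Tween 20, with AMC peptide substrate. Fluorescence (ex 340, em 450 nm) change over 15 min, room temperature; percent inhibition fitted to 4-parameter Hill equation.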
# [6] = target: N-terminal Xaa-Pro-Lys N-methyltransferase 1 (Homo sapiens) (UniProt Q9BV86); assay: qHTS Assay for Inhibitors of N-terminal methyltransferase 1 (NTMT1): LOPAC validation of the NTMT1 SAHH-coupled ThioGlo3 Assay (AID 1347143); also: nearly all actives have a fitted effect of over 70% in size
# Sequence of N-terminal Xaa-Pro-Lys N-methyltransferase 1 (Homo sapiens) (Q9BV86 whole entry, looked up): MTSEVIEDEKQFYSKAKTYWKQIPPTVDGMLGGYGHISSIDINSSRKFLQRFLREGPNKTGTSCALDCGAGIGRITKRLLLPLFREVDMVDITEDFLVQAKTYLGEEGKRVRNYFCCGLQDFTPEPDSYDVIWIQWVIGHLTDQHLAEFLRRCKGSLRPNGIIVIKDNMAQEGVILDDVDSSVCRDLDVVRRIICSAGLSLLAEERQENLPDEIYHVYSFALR
# How it was run: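 Fluorescence read-out (excitation 340nm, emission 450nm) of SAH-derived thiol, measured via SAHH coupling and ThioGlo3, taken immediately and after a 30 min room-temperature reaction, then normalized to the background read. Enzyme: NTMT1 at 125nM; cofactor SAM 100uM in the added reagent.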
# [7] = system: Zika virus NS2B-NS3 protease (unlinked); assay: Optimization of GU AMC qHTS for Zika virus inhibitors: Unlinked NS2B-NS3 protease assay (AID 1347151); also: nearly all actives have a fitted effect of over 80% in size
# How it was run: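 Fluorescence gain (340/450 nm) over 15 min at room temperature, ~20% conversion, gave percent inhibition fitted to a 4-parameter Hill equation; enzyme was unlinked NS2B-NS3 (25 nM final), pH 8.0 Tris buffer.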
# [8] = Confirmatory screen GU Rhodamine qHTS for Zika virus inhibitors qHTS (AID 1347157); conditions: purified enzyme assay, Rhodamine110 substrate fluorescence, 15 min; also: nearly all actives have a fitted effect of over 70% in size
# How it was run: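 Percent inhibition derives from the 15-min fluorescence change (ex 480, em 540 nm), normalized to no-enzyme and no-inhibitor wells. Reactions contained 25 nM NS2B-NS3 complex and 1.5 microM substrate in 10 mM Tris-HCl pH 8.0.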
# Potency is read from the fitted curve at half-maximal effect.
structure (smiles),measurement,setting,value
COc1c(C)c2c(c(O)c1C/C=C(\C)CCC(=O)O)C(=O)OC2,Potency,[1],inactive
CCCCC(CC)CN=C(N)NC(N)=NCCCCCCN=C(N)NC(N)=NCC(CC)CCCC (configuration not stated),Potency,[1],21.5 µM (active)
same,Potency,[2],inactive
"Cc1c2oc3c(C)ccc(C(=O)N[C@@H]4C(=O)N[C@H](C(C)C)C(=O)N5CCC[C@H]5C(=O)N(C)CC(=O)N(C)[C@@H](C(C)C)C(=O)O[C@@H]4C)c3nc-2c(C(=O)N[C@@H]2C(=O)N[C@H](C(C)C)C(=O)N3CCC[C@H]3C(=O)N(C)CC(=O)N(C)[C@@H](C(C)C)C(=O)O[C@@H]2C)c(N)c1=O (I: T[dV]P[Sar][NMeV] / II: T[dV]P[Sar][NMeV]; ester I:1-I:C, II:1-II:C; linker I:N-II:N via Actinocin(9to1))",Potency,[3],inactive
same,Potency,[4],inactive
Nc1nc2ncc(CNc3ccc(C(=O)N[C@@H](CCC(=O)O)C(=O)O)cc3)nc2c(=O)[nH]1,Potency,[1],21.5 µM (active)
same,Potency,[4],inactive
same,Potency,[5],18.1 µM (active)
CN1C2CCC1CC(OC(=O)c1c[nH]c3ccccc13)C2 (configuration not stated),Potency,[6],inactive
same,Potency,[7],inactive
O=C(CCN1CCC(c2ccccc2)C1)c1ccc2c(c1)OCCO2 (configuration not stated),Potency,[5],inactive
CCCCc1nc(Cl)c(CO)n1Cc1ccc(-c2ccccc2-c2nn[nH]n2)cc1,Potency,[5],inactive
NCCCC[C@H](N[C@@H](CCc1ccccc1)C(=O)O)C(=O)N1CCC[C@H]1C(=O)O,Potency,[5],inactive
CC(C)(C)CC(C)(C)c1ccc(OCCOCC[N+](C)(C)Cc2ccccc2)cc1,Potency,[1],inactive
same,Potency,[7],inactive
same,Potency,[5],inactive
Oc1c(Cl)cc(Cl)cc1Sc1cc(Cl)cc(Cl)c1O,Potency,[1],inactive
same,Potency,[8],22.4 µM (active)
O=c1ccc2ccccc2o1,Potency,[5],inactive
O=C1[C@H]2CCCC[C@H]2C(=O)N1CCCCN1CCN(c2nsc3ccccc23)CC1,Potency,[5],inactive
CC(C)COC(=O)OCN1C(=O)CN(CCN2CC(=O)N(COC(=O)OCC(C)C)C(=O)C2)CC1=O,Potency,[6],inactive
same,Potency,[7],inactive
COc1cc(NS(C)(=O)=O)ccc1Nc1c2ccccc2nc2ccccc12,Potency,[6],50.1 µM (active)
same,Potency,[7],29.9 µM (active)
Clc1ccc2c(c1)CCc1cccnc1C2=C1CCNCC1,Potency,[5],inactive
C[N+]1(CCCCC[N+]2(C)CCCC2)CCCC1,Potency,[6],inactive
same,Potency,[7],inactive
CC1(C)CCC(NC(=O)[C@@H](N)CCC(=O)O)CC1,Potency,[6],inactive
same,Potency,[7],inactive
CCCCOc1cc(C(=O)NCCN(CC)CC)c2ccccc2n1,Potency,[5],inactive
C1CCc2nnnn2CC1,Potency,[6],inactive
same,Potency,[7],inactive
same,Potency,[5],inactive
CC(Cc1ccccc1)(NC(=O)CN)c1ccccc1 (configuration not stated),Potency,[5],inactive
Nc1cc(Cl)c(NC2=NCCN2)c(Cl)c1,Potency,[6],inactive
same,Potency,[7],inactive
CC[C@H](C)C(=O)O[C@H]1CCC=C2C=C[C@H](C)[C@H](CC[C@@H]3C[C@@H](O)CC(=O)O3)[C@H]21,Potency,[6],inactive
same,Potency,[7],inactive
N[C@H](CO)C(=O)O,Potency,[6],inactive
same,Potency,[7],inactive
same,Potency,[5],inactive
O=C(Nc1ccc(Oc2ccc(Cl)cc2)c(Cl)c1)c1cc(I)cc(I)c1O,Potency,[1],inactive
same,Potency,[3],13.6 µM (active)
same,Potency,[4],21.5 µM (active)
same,Potency,[5],14.1 µM (active)
same,Potency,[8],6.31 µM (active)
same,Potency,[2],11.2 µM (active)
CCC(NC(C)C)C(O)c1ccc(O)c(O)c1 (configuration not stated),Potency,[7],inactive
CC(=O)O[C@H]1C[C@@H]2CC[C@@H]3[C@H](CC[C@@]4(C)[C@H]3C[C@H]([N+]3(C)CCCCC3)[C@@H]4OC(C)=O)[C@@]2(C)C[C@@H]1[N+]1(C)CCCCC1,Potency,[6],inactive
same,Potency,[7],inactive
O=C(O)c1cc2cc(Cc3cccnc3)ccc2o1,Potency,[6],inactive
same,Potency,[7],inactive
CC(CCc1ccccc1)NCC(O)c1ccc(O)c(C(N)=O)c1 (configuration not stated),Potency,[6],56.2 µM (active)
same,Potency,[7],26.7 µM (active)
COc1cc(-c2ccc(=O)[nH]n2)ccc1OC(F)F,Potency,[5],inactive
CNCCC=C1c2ccccc2CCc2ccccc21,Potency,[6],inactive
same,Potency,[7],inactive
COC(=O)[C@H]1[C@H]2C[C@H]3c4[nH]c5ccccc5c4CCN3C[C@H]2CC[C@@H]1O,Potency,[7],inactive
C/C=C/c1ccc(OC)cc1,Potency,[5],inactive
N[C@@H](Cc1cnc[nH]1)C(=O)O,Potency,[6],inactive
same,Potency,[7],inactive
C[C@]12CC[C@@H]3c4ccc(O)cc4CC[C@H]3[C@@H]1CC[C@@H]2O,Potency,[7],inactive
same,Potency,[5],inactive
CC(C)C[C@H]1C(=O)N2CCC[C@H]2[C@]2(O)O[C@](NC(=O)[C@@H]3C=C4c5cccc6[nH]c(Br)c(c56)C[C@H]4N(C)C3)(C(C)C)C(=O)N12,Potency,[6],56.2 µM (active)
same,Potency,[7],11.9 µM (active)
same,Potency,[3],inactive
same,Potency,[4],inactive
